The text below walks through data of PubChem BioAssay AID393 (SGCOxCompounds, 2006).

SMILES strings stand for the structures. Activity calls are given as the source filed them. No rule for the calls is given here.

For this assay, the target named is Serine/threonine-protein kinase pim-1 (Homo sapiens) (UniProt P11309). The assay can be described thus: compound-induced PIM1 thermal stabilization – biophysical, human, melting temperature shift (AID 393). Conditions: Thermal shift assay, at 10 µM, active compounds read high; protein 2 µM, buffer 10 mM Na Citrate, pH 6.5, NaCl 150 mM unless noted.
Serine/threonine-protein kinase pim-1 (Homo sapiens), sequence (P11309 whole entry, looked up): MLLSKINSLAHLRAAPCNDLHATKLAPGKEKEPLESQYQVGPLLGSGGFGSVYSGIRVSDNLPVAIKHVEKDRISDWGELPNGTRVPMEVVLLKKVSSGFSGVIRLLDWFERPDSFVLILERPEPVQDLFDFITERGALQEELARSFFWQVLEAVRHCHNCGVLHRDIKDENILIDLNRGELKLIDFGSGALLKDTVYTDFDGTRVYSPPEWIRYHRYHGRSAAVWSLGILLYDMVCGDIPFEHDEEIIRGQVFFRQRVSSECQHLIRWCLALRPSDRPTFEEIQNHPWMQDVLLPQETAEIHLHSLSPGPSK
For the compound `O=C1Nc2ccccc2/C1=C\c1cnc[nH]1`, the Tm shift was 3.92 Celsius [protein 3 µM, buffer 10 mM HEPES] (active).

Regarding `N#C/C(=C1\Nc2ccccc2S1)c1ccnc(NCCc2cccnc2)n1`, the Tm shift was 10.3 Celsius (active).

Regarding `O=C1NC(=O)c2c1c1c3ccccc3n3c1c1c2c2ccccc2n1[C@@H]1CCC3O1`, the Tm shift is 12.7 Celsius [protein 2 µM, buffer 10 mM PIPES, pH 6.5, NaCl 150 mM] (active).

As for `CCn1cnc2c(Nc3cccc(Cl)c3)nc(N[C@@H]3CCCC[C@@H]3N)nc21`, the Tm shift is 5.8 Celsius (active).

Consider `Cc1c2ccncc2c(C)c2c1[nH]c1ccccc12`, for which the Tm shift was 8.6 Celsius (active).
